These results are taken from PubChem BioAssay (EPA / NIEHS).

Assay [1] concerns the target human Beta-secretase (BACE), BACE1 (gene 23621) (UniProt P56817). Description: NVS_ENZ_hBACE: NovaScreen (NVS) Enzymatic Assay for human Beta-secretase (BACE) (AID 2283140).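 Note: hits are inhibitors that reduce fluorescent substrate signal versus DMSO.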 Put shortly: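 Compounds were first tested in duplicate at 25 uM, then actives in concentration series, against recombinant BACE1 from SF9 cells. Enzyme activity was measured by fluorescence intensity 1 hour after dosing, with DMSO as negative control.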

The target in assay [2] is human Casein Kinase 1-delta (CK1D), CSNK1D (gene 1453) (UniProt P48730). Nature of the assay: NVS_ENZ_hCK1D: NovaScreen (NVS) Enzymatic Assay for human Casein Kinase 1-delta (CK1D) (AID 2283148). Put shortly:
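Recombinant human CK1-delta, cell-free; fluorescent substrate with electrophoretic mobility-shift separation of product, read 1 h after dosing. Single 25 uM duplicate screen, then concentration-response up to 50 uM; loss of signal vs DMSO.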

Assay [3] deals with human Colony Stimulating Factor 1 Receptor (CSF1R), CSF1R (gene 1436) (UniProt P07333). Description: NVS_ENZ_hCSF1R: NovaScreen (NVS) Enzymatic Assay for human Colony Stimulating Factor 1 Receptor (CSF1R) (AID 2283150). Put shortly: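 Cell-free recombinant human CSF1R kinase with fluorescent substrate, product separated by electrophoretic mobility shift; read 1 h after dosing. Primary screen at 25 uM in duplicate, actives then in concentration-response up to 50 uM, relative to DMSO.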
Sequence of human Colony Stimulating Factor 1 Receptor (CSF1R), CSF1R (gene 1436) (P07333 whole entry, looked up): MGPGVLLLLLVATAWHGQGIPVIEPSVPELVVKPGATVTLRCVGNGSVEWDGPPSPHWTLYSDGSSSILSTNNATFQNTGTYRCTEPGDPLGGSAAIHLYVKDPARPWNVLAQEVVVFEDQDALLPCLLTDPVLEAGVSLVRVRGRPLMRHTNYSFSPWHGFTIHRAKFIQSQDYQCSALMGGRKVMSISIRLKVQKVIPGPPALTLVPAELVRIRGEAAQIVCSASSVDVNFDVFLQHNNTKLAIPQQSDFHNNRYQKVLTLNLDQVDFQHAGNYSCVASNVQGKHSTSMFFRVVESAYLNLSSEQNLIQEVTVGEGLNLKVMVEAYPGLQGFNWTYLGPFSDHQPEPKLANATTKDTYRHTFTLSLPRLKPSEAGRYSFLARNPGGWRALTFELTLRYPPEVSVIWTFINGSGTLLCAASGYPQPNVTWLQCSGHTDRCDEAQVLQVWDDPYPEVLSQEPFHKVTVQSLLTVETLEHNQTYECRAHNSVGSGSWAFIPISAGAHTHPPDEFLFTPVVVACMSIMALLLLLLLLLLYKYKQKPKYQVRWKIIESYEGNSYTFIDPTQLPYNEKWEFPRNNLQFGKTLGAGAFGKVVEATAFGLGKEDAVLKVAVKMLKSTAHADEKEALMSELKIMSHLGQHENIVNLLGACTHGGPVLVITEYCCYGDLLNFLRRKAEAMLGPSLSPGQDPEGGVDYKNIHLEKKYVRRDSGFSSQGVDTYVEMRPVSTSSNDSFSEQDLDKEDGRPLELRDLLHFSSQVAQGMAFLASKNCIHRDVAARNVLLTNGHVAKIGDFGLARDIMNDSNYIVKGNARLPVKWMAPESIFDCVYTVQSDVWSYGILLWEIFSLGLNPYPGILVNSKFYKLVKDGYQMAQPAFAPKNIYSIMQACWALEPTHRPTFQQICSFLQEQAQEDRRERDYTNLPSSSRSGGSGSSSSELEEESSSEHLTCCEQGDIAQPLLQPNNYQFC

The target in assay [4] is human Elastase, ELANE (gene 1991) (UniProt P08246). Nature of the assay: NVS_ENZ_hElastase: NovaScreen (NVS) Enzymatic Assay for human Elastase (AID 2283153). Put shortly:
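Cell-free elastase from human neutrophils, 1.5 h after dosing, activity read by absorbance. Primary screen in duplicate at 25 uM; hits (e.g., 30% inhibition) rerun in singleton concentration-response up to 50 uM, fitted versus DMSO.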

Assay [5] addresses human Caspase 5 (CASP5), CASP5 (gene 838) (UniProt P51878). Description: NVS_ENZ_hCASP5: NovaScreen (NVS) Enzymatic Assay for human Caspase 5 (CASP5) (AID 2283137). The procedure, abridged:
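E. coli-derived enzyme, cell-free, 2 h incubation, fluorescence intensity. 25 uM duplicate single-point; hits → concentration series to 50 uM. DMSO baseline, positive/negative controls on every plate.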

The next assay addresses CDK2 (gene 1017) (UniProt P24941). Description: NVS_ENZ_hCDK2: NovaScreen (NVS) Enzymatic Assay for human Cyclin-Cependent Kinase 2 (CDK2) (AID 2283144). The procedure, abridged:
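Cell-free recombinant human CDK2 with fluorescent substrate, product separated by electrophoretic mobility shift; 1 hr read. Primary screen at 25 uM in duplicate, actives retested in concentration-response up to 50 uM; loss of signal versus DMSO.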

Assay [6] has as its target human Caspase 8 (CASP8), CASP8 (gene 841) (UniProt Q14790). Description: NVS_ENZ_hCASP8: NovaScreen (NVS) Enzymatic Assay for human Caspase 8 (CASP8) (AID 2283146). The procedure, abridged: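 E. coli-expressed enzyme was used in a cell-free fluorogenic substrate assay read 1 h after dosing. Loss of signal was scored relative to DMSO, and the primary screen was run in duplicate at 25 uM.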

Assay [7] deals with human AKT serine/threonine Kinase 1 (AKT1), AKT1 (gene 207) (UniProt P31749). Nature of the assay: NVS_ENZ_hAKT1: NovaScreen (NVS) Enzymatic Assay for human AKT serine/threonine Kinase 1 (AKT1) (AID 2283138). The procedure, abridged: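 Recombinant AKT1, specific substrate, cell-free; 1 h; fluorescence intensity/electrophoretic mobility shift. Duplicate single-point 25 uM, then singleton CRC max 50 uM. DMSO = negative control/baseline; signal loss = inhibition.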
Sequence of human AKT serine/threonine Kinase 1 (AKT1), AKT1 (gene 207) (P31749 whole entry, looked up): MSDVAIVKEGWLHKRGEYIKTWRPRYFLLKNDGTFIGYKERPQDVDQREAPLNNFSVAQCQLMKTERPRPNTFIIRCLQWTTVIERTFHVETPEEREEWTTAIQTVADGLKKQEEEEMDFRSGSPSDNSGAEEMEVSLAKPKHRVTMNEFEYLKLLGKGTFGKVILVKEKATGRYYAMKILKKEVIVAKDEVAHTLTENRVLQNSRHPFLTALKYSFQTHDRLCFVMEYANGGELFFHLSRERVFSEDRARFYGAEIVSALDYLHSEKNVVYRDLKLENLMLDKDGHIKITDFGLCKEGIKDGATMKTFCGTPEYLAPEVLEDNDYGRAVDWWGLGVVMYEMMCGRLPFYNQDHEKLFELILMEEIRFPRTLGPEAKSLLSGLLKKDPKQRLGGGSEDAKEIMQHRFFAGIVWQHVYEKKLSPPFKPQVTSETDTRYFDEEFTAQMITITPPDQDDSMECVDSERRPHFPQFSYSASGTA

Inconclusive results are not listed. The source made the active and inactive calls. Rule for the calls: active = hit-call score of the fitted dose curve at least 0.9, where 1 is the maximum; inconclusive = response in the unintended direction; inactive = score below 0.9.

Sequence of human Elastase, ELANE (gene 1991) (P08246 whole entry, looked up): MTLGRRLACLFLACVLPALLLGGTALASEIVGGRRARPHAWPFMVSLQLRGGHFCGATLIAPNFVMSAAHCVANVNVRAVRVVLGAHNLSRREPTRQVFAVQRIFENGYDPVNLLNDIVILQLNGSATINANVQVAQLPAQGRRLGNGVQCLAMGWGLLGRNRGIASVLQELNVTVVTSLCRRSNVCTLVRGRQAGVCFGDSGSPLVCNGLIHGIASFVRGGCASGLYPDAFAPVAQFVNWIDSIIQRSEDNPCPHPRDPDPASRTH
Sequence of human Beta-secretase (BACE), BACE1 (gene 23621) (P56817 whole entry, looked up): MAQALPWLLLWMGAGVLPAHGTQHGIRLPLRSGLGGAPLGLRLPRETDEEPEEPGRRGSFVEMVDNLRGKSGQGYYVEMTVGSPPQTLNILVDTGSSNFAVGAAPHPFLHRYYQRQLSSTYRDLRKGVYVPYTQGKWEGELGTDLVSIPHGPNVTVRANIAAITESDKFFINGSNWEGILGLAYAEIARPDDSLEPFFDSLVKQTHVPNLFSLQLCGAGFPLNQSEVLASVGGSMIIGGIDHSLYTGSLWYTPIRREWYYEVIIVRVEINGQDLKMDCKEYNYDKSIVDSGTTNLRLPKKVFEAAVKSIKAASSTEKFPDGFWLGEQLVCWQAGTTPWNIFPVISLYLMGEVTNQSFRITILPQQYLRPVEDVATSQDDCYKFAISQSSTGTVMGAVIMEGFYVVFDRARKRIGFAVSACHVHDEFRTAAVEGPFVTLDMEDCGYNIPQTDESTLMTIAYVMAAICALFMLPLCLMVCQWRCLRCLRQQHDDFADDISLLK
Sequence of human Caspase 8 (CASP8), CASP8 (gene 841) (Q14790 whole entry, looked up): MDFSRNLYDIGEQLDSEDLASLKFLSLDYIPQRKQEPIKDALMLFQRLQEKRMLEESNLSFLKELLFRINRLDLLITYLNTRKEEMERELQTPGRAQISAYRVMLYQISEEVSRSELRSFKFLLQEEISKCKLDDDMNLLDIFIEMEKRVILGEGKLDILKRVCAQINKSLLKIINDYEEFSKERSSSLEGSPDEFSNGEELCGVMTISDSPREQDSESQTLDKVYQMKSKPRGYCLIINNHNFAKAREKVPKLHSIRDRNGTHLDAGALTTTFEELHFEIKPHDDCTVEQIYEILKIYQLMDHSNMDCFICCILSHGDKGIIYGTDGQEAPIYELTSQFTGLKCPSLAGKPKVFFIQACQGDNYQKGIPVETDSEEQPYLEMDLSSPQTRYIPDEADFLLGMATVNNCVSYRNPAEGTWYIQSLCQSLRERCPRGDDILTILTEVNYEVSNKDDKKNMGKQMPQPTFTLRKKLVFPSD
Sequence of human Casein Kinase 1-delta (CK1D), CSNK1D (gene 1453) (P48730 whole entry, looked up): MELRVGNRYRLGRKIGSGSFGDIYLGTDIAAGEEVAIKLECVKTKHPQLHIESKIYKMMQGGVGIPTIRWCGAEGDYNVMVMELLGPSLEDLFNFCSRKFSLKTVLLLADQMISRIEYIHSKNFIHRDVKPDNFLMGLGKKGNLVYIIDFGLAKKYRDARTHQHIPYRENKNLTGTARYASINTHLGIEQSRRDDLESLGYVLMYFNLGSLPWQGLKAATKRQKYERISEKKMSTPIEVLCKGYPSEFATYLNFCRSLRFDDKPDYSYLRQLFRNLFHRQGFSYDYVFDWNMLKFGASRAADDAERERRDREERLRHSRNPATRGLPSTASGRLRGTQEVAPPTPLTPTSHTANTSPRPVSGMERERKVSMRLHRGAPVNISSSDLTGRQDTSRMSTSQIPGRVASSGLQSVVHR
Sequence of human Caspase 5 (CASP5), CASP5 (gene 838) (P51878 whole entry, looked up): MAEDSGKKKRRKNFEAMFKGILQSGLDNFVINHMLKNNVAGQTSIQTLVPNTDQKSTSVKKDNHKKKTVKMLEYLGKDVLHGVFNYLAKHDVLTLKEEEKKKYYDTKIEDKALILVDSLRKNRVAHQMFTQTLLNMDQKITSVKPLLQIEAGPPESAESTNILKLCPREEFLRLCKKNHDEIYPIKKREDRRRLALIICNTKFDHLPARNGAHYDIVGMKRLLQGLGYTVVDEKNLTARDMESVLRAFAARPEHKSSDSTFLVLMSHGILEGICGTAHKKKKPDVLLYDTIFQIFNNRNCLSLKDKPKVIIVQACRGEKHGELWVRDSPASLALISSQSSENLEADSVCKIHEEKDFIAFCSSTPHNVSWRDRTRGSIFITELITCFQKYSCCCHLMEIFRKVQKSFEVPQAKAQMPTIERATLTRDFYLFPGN

As to `CC(=O)N1CCN(c2ccc(OC[C@H]3CO[C@](Cn4ccnc4)(c4ccc(Cl)cc4Cl)O3)cc2)CC1`, the result in assay [1] and in assay [2] was inactive. As for `CC(C)(C)c1csc(-c2cc3cc(OCc4ccccc4CC(=O)O)ccc3o2)n1`, the AC50 in assay [1] was 17.1 µM (active); in assay [4], 12.5 µM (active). For the same compound, the outcome in assay [3] was inactive. With `CN(C)c1ccc(C(=C2C=CC(=[N+](C)C)C=C2)c2ccc(N(C)C)cc2)cc1`, in assay [1], the AC50 was 14 µM (active).

As to `CCCC(=O)OCCC(C)C`, the compound was called inactive in assay [3]. In the case of `CC[C@@H]1C[C@H](N(Cc2cc(C(F)(F)F)cc(C(F)(F)F)c2)C(C)=O)c2cc(C(F)(F)F)ccc2N1C(=O)OC(C)C`, the result in assay [4] was inactive. Turning to `CN1C(=O)N(c2ccccc2Br)Cc2cnc(Nc3ccc4c(c3)OCC(CO)O4)nc21` (stereo not drawn), the AC50 is 12.5 µM (active) in assay [5], 11.7 µM (active) with CDK2 (gene 1017) and 17 µM (active) in assay [4]. With `c1ccc2n[nH]nc2c1`, the AC50 in assay [2] was 25 µM (active). With `O=C(O)Cc1cc(I)c(Oc2ccc(O)c(I)c2)c(I)c1`, the call in assay [1], in assay [2] and in assay [3] was inactive. As to `OCCO`, in assay [1], the result was inactive. In the case of `CCCCCCCCOc1ccc(C(=O)c2ccccc2)c(O)c1`, the outcome in assay [6] was inactive.

On to `C[C@]12CC[C@@H]3c4ccc(O)cc4CC[C@H]3[C@@H]1CC[C@H]2O`, for which, in assay [3], the compound was classed as inactive. Take `O=C(Nc1ccc(Cl)cc1)Nc1ccc(Cl)c(Cl)c1`: in assay [1], the AC50 was 16.3 µM (active). For the same compound, the outcome in assay [2] was inactive. In the case of `CO[C@H]1/C=C/O[C@@]2(C)Oc3c(C)c(O)c4c(O)c(c(/C=N/N5CCN(C)CC5)c(O)c4c3C2=O)NC(=O)/C(C)=C\C=C\[C@H](C)[C@H](O)[C@@H](C)[C@@H](O)[C@@H](C)[C@H](OC(C)=O)[C@@H]1C`, the AC50 was 25.1 µM (active) in assay [7] and 6.48 µM (active) in assay [6]. The outcome in assay [1] was inactive. Turning to `O=C(O)c1ccccc1-n1cc(C(=O)O)c(=O)c2cc(Nc3c(F)cc(F)cc3Cl)c(Cl)cc21`, the values for the half-maximal activity concentration (AC50) in assay [1] and in assay [4] were 5.43 µM (active) and 18.4 µM (active), respectively. As to `NC(=O)c1nc(-c2cccc(-c3cc(F)ccc3OCC(F)(F)C(F)(F)F)c2)n[nH]1`, the call in assay [1] was inactive. Turning to `Clc1cc(Cl)c2c(c1)N=C1CCCCCN1C2`, the outcome in the assay with CDK2 (gene 1017) was inactive.

As to `CCCCCCCCCCCO`, the AC50 in assay [4] was 27.4 µM (active). On to `Cc1ccc(C(C)C)cc1`, for which the compound was classed as inactive in assay [1]. For `O=C1O[C@H]([C@@H](O)CO)C(O)=C1O`, the outcome in assay [4] was inactive. With `CCCCCCCCCCCC[N+](C)(C)C`, the call in assay [6] was inactive. For `O=CCCCC=O`, the half-maximal activity concentration (AC50) in assay [7] is 25 µM (active). Further, the compound was classed as inactive in assay [2].

The term AC50 denotes the concentration giving half of the maximal activity seen.
